Usually Inhibition stands for the change of the read-out against control, counted positive when it falls.

Holding throughout (assay type): functional
For test [1], the system named is Plasmodium falciparum. Description: GSK_TCMDC: Inhibition of Plasmodium falciparum 3D7 in whole red blood cells, using parasite LDH activity as an index of growth. Test compounds present at 2uM.
Test [2] has as its system Plasmodium falciparum. Description: GSK_TCMDC: Inhibition of Plasmodium falciparum Dd2 in whole red blood cells, using parasite LDH activity as an index of growth. Test compounds present at 2uM.
The subject of test [3] is HepG2. Description: GSK_TCMDC: Percent inhibition of human HepG2 cell line. Test compounds present at 10uM.

Where “and” joins values, the source holds several entries; their conditions need not be identical. Identical values can stand only once.

As to `COc1ccc2[nH]cc(C3CC4CCC(C3)N4CCC3CCN(C(=O)/C=C/c4ccc(Cl)c(Cl)c4)CC3)c2c1` (stereo not given), the Inhibition is recorded as 100% in test [1], 80% in test [2] and 38% in test [3].
With `CC(=O)Nc1ccc(OCCN(CC(F)(F)F)c2ccc(C#N)cc2C(F)(F)F)cc1`, the Inhibition in test [1] was 81%; in test [2] it was 83%; in test [3], 0%.
On the same counts, the results for `c1ccc(C(OCCC2CCN(Cc3cccnc3)CC2)c2ccccc2)cc1` are 99%, 98% and 12%.
For the compound `Cc1[nH]c2cc(Cl)ccc2c1C1=CCN(CCCCC2(C)C(=O)Nc3ccccc32)CC1` (stereo not given), the values for the Inhibition in test [1], in test [2] and in test [3] were 94%, 90% and 0%, respectively.
For `CN(c1cc(NC(=O)c2cccs2)ccn1)C1CCN(Cc2cccc(F)c2)CC1.O=C(O)C(F)(F)F`, in that order: 94%, 95% and 0%.
On the same counts, the results for `CNCCCCCCc1ccc(CC(C)NCC(O)c2cccc(Cl)c2)cc1.Cl` (stereo not given) are 94%, 76% and 22%.
For `Cc1c(C(=O)NC2CCC(CN3CCC(c4c[nH]c5ccccc45)CC3)CC2)cnn1-c1c(Cl)cc(Cl)cc1Cl` (stereo not given), in that order: 100%, 97% and 53%.
In the case of `O=C(/C=C/c1ccc(Cl)c(Cl)c1)NC1CCC(CN2CCC(c3c[nH]c4ccccc34)CC2)CC1` (stereo not given), the results for the Inhibition in test [1], in test [2] and in test [3] were 100%, 85% and 27%, respectively.
For `CC1(CCCCN2CC=C(c3c[nH]c4ccccc34)CC2)C(=O)Nc2ccccc21` (stereo not given), in that order: 94%, 90% and 3%.
`O=C(CCc1ccco1)NC1CCN(CC2(c3ccc(Cl)cc3)CCC2)CC1`: the Inhibition in test [1] is recorded as 99%; in test [2] it was 67%; in test [3] it was 0%.
In the case of `O=[N+]([O-])c1ccc(Oc2c(Cl)cc(S(=O)(=O)N3CCC(CN4CCC(c5c[nH]c6ccccc56)CC4)CC3)cc2Cl)c(Cl)c1`, the Inhibition in test [1] was 100%; in test [2] it was 83%; in test [3], 43%.
On the same counts, the results for `O=C(NC1CCC(CN2CCC(c3c[nH]c4ccccc34)CC2)CC1)C1(O)c2ccccc2-c2ccccc21` (stereo not given) are 85%, 46% and 22%.
For `COC(=O)/C=C/c1ccc(CC(C)NCC(O)c2cccc(C(F)(F)F)c2)cc1.Cl` (stereo not given), in that order: 97%, 93% and 41%.
For `Cc1[nH]c2ccccc2c1C1=CCN(CCN2CCCc3c(Br)cccc3C2=O)CC1`, in that order: 95%, 90% and 10%.
In the case of `CC[C@H]1CN2CC[C@@H]1C[C@H]2[C@H](O)c1cc(-c2c(C)noc2C)nc2ccc(OC)cc12.Cl`, the Inhibition in test [1] turned out to be 100%; in test [2], 98%; in test [3] it was 4%.
On the same counts, the results for `COc1ccc(C[C@H]2NC[C@H](O)[C@H]2OC(C)=O)cc1` [ANISOMYCIN] are 100%, 98% and 39%.
On the same counts, the results for `CCCCCC(C)C(C)c1cc(O)c2c(c1)OC1(C(C)C)CC(O)C(C)C2C1` (stereo not given) are 93%, 87% and 1%.
On the same counts, the results for `CCCCCOc1ccc(CC(C)NCC(O)c2cccc(Cl)c2)cc1` (stereo not given) are 100%, 99% and 0%.
As to `C[C@H](Cc1ccc(OCCCCCCOc2ccccc2)cc1)NC[C@H](O)c1cccc(Cl)c1.Cl`, the Inhibition in test [1] amounted to 93%; in test [2], 99%; in test [3], 21%.
Turning to `O=C(/C=C/c1ccc(Cl)c(Cl)c1)NC1CCC(CN2CCC(c3c[nH]c4ccc(O)cc34)CC2)CC1` (stereo not given), the Inhibition in test [1] is 100%; in test [2], 100% and 99%; in test [3], 35% and 38%.
Take `Cc1[nH]c2c(C)cc(NS(C)(=O)=O)cc2c1C1CCN(CC2CCN(C(=O)/C=C/c3ccc(Cl)c(Cl)c3)CC2)CC1`: the Inhibition in test [1] turned out to be 100%; in test [2] it was 99%; in test [3], 33%.
Take `CC(Cc1ccc(NC(=O)CCCc2ccccc2)cc1)NCCc1cccc(Cl)c1.Cl` (stereo not given): the Inhibition in test [1] was 94%; in test [2] it was 3%; in test [3] it was 12%.
For `Oc1ccc(CN2CCN(CCOC(c3ccccc3)c3ccccc3)CC2)cc1Cl`, in that order: 98%, 77% and 7%.
On the same counts, the results for `CC1(C)CCCN(C(=O)Cc2ccc3c(c2)CCCC3)C1CN1CC=CC1.Cl` (stereo not given) are 98%, 1% and 0%.
On the same counts, the results for `Oc1cc2c(cc1CN1CCN(Cc3ccccc3)CC1)CCC2` are 98%, 92% and 1%.
Regarding `NCc1cccc(-c2cccc(CN(C(=O)Nc3ccccc3)C3CCN(Cc4ccccc4)CC3)c2)c1.O=C(O)C(F)(F)F`, the Inhibition in test [1] turned out to be 99%; in test [2] it was 8%; in test [3], 3%.
For `COc1cccc(CN2CCC(CCOC(c3ccccc3)c3ccc(Cl)cc3)CC2)c1O` (stereo not given), in that order: 99%, 100% and 22%.
On the same counts, the results for `CC[C@H]1CN2CCc3cc(OC)c(OC)cc3[C@@H]2C[C@@H]1C[C@H]1NCCc2c1cc(OC)c(OC)c2Br` are 99%, 97% and 45%.
On the same counts, the results for `COc1ccc(OC)c(C=CC(=O)NC2CCC(CN3CCC(c4c[nH]c5ccccc45)CC3)CC2)c1` (stereo not given) are 98%, 62% and 43%.
For `NC(=O)CN1CC=C(c2c[nH]c3ccc(Br)cc23)CC1`, the values for the Inhibition in test [1], in test [2] and in test [3] were 83%, 0% and 30%, respectively.

Source of the values: ChEMBL document CHEMBL1157539, “Thousands of chemical starting points for antimalarial lead identification” (Nature, 2010).
